{
  "source": "PubChem BioAssay",
  "note": "Activity calls are given as the source filed them.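 Rule for the calls, unless noted: active = RAM network inhibition above 8.4% in each of two replicates, 3 SD over the compound average; inconclusive = above 8.4% inhibition in only one replicate; inactive = 8.4% inhibition or less in each replicate.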",
  "data": [
    {"assay": "RAM pathway blockade in budding yeast – dse1pr::URA3 reporter, 5-FOA selection, pilot screen (AID 869;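 active = inhibition over a set limit, the all-compound mean plus 3 SD, in both replicate runs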;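 note: 0% = DMSO wells with no growth and 100% = 10 µM 1-NA-PP1 with full growth; RAM network block rescues cells from 5-FOA so hits raise OD615 growth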)", "settings": "S. cerevisiae dse1pr::URA3 5-FOA growth, OD615, 2 d; at 10 µM; hits give high values; strain carries analog-sensitive mutant Cbk1 kinase", "values": [
      {"smiles": "COC(=O)C1C(C(C)C)N(c2ccccc2)OC1(C)O", "note": "(centres undefined)", "inhibition": "0.93% (inactive)"},
      {"smiles": "O=C(CCSCCC(=O)NCc1cccs1)NCc1cccs1", "inhibition": "3.47% (inactive)"},
      {"smiles": "CCOc1ccc(-n2c(SCC(=O)NCc3ccco3)nc3c([nH]c4ccccc43)c2=O)cc1", "inhibition": "1.14% (inactive)"},
      {"smiles": "Cc1ccc2oc(=O)c3cnn(CC(=O)NCCN(C)C)c3c2c1", "inhibition": "0.365% (inactive)"},
      {"smiles": "Cc1ccc(C(C)C)c(OCC(=O)N2CCOCC2)c1", "inhibition": "1.69% (inactive)"},
      {"smiles": "Cc1ccc(-c2nnc(SCC(=O)Nc3ccccc3F)o2)cc1", "inhibition": "4.38% (inactive)"},
      {"smiles": "c1ccc(CN2CCN(c3nc4ccccc4n4cnnc34)CC2)cc1", "inhibition": "0.625% (inactive)"},
      {"smiles": "O=C(Cn1nc(C(=O)O)c2ccccc2c1=O)NCC1CCCO1", "note": "(centres undefined)", "inhibition": "1.71% (inactive)"},
      {"smiles": "Cc1ccc2c(c1)c1c(n2CC(O)CN2C(=O)CNC2=O)C(=O)CCC1", "note": "(centres undefined)", "inhibition": "1.74% (inactive)"},
      {"smiles": "CCCCNc1ncnc2c1cnn2-c1ccc(Cl)cc1", "inhibition": "0.835% (inactive)"},
      {"smiles": "Cc1ccc(-n2ncc3c(NCCCn4ccnc4)ncnc32)c(C)c1", "inhibition": "1.5% (inactive)"},
      {"smiles": "CCOC(=O)c1sc(NC(=O)C2CCCO2)c(C(=O)OCC)c1C", "note": "(centres undefined)", "inhibition": "1.31% (inactive)"},
      {"smiles": "CC(C)Oc1ccc(N2CC(C(=O)Nc3ccc4c(c3)OCO4)CC2=O)cc1", "note": "(centres undefined)", "inhibition": "2.58% (inactive)"},
      {"smiles": "CC(=O)c1cc(F)c(N2CCN(CCC#N)CC2)cc1C", "inhibition": "0.35% (inactive)"},
      {"smiles": "CC12CC(NC(=O)N1CCc1ccccc1)c1ccccc1O2", "note": "(centres undefined)", "inhibition": "1.45% (inactive)"},
      {"smiles": "COc1ccc2nc(NC(=O)c3ccc4ncsc4c3)sc2c1", "inhibition": "3.54% (inactive)"},
      {"smiles": "CCOC(=O)c1c(NC(C)=O)no[n+]1[O-]", "inhibition": "0.795% (inactive)"},
      {"smiles": "COc1ccc(N2CCN(CCCNS(=O)(=O)c3ccc4c(c3)oc(=O)n4C)CC2)cc1", "inhibition": "1.25% (inactive)"},
      {"smiles": "Cn1c(C(=O)N2CCCCCC2)cc2c(=O)n(C)c3ccccc3c21", "inhibition": "1.33% (inactive)"},
      {"smiles": "COc1ccc(N(CC(=O)Nc2cc(OC)ccc2OC)S(=O)(=O)c2c(C)nn(C)c2C)cc1", "inhibition": "1.36% (inactive)"},
      {"smiles": "Cn1c2ccc(Cl)cc2c2nc3ccccc3nc21", "inhibition": "7.62% (active)"},
      {"smiles": "COc1ccc(C(=O)N2CCC(C(=O)Nc3ccc(OC)c(OC)c3)CC2)cc1", "inhibition": "1.28% (inactive)"},
      {"smiles": "Cc1ccc(O)c(-c2cc(C(F)(F)C(F)F)nc(-c3ccccc3)n2)c1", "inhibition": "2.58% (inactive)"},
      {"smiles": "COc1ccccc1-c1nnc(SCC(=O)N2CCOCC2)o1", "inhibition": "1.75% (inactive)"}
    ]},
    {"assay": "RAM signaling pathway blockade in yeast – S. cerevisiae, Pdr1DBD-CYC8 efflux-inhibited sensitized strain, primary screen (AID 1298);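 note: 0% = DMSO untreated cells without growth and 100% = 10 µM 1-NA-PP1 full growth; higher means more yeast growth rescued from 5-FOA killing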", "settings": "S. cerevisiae cbk1-as DSE1-URA3 strain, 5-FOA growth OD615, 2 d; at 50 µM; hits give high values", "values": [
      {"smiles": "CCOCCOC(=O)C1=C(C)N(C)C(=O)NC1c1ccccc1Cl", "note": "(centres undefined)", "RAM network inhibition": "0.57% (inactive)"},
      {"smiles": "COc1ccc(C(=O)NCC(c2cccnc2)N2CCN(c3ccccc3)CC2)cc1OC", "note": "(centres undefined)", "RAM network inhibition": "2.74% (inactive)"},
      {"smiles": "CCCCCCN=CC1=C(O)C(C(=O)OC)C(C)(C)CC1=O", "note": "(centres undefined)", "RAM network inhibition": "0.11% (inactive)"},
      {"smiles": "COCCN1C=C(C(=O)OC)C(c2ccc3c(c2)OCO3)C(C(=O)OC)=C1", "RAM network inhibition": "3.59% (inactive)"},
      {"smiles": "CCCCCOC(=O)Cn1c(=O)oc2ccccc21", "RAM network inhibition": "4.28% (inactive)"},
      {"smiles": "O=C(NCc1ccco1)c1nnc(Cc2ccc(F)cc2)o1", "RAM network inhibition": "4.79% (inactive)"},
      {"smiles": "CCOC(=O)CSc1nc2sc(C(=O)O)c(C)c2c(=O)[nH]1", "RAM network inhibition": "3.85% (inactive)"},
      {"smiles": "COc1ccc(NC(=O)C2c3cc(OC)c(OC)cc3C(=O)N(C)C2c2cccnc2)cc1OC", "note": "(centres undefined)", "RAM network inhibition": "4.68% (inactive)"},
      {"smiles": "Fc1ccc(-n2[nH]nnc2=S)cc1N1CCCC1", "RAM network inhibition": "-2.49% (inactive)"},
      {"smiles": "CCc1c(C)sc(NC(=O)c2cccs2)c1C(=O)OC(C)C", "RAM network inhibition": "5.72% (inactive)"},
      {"smiles": "COC(=O)c1cc(OC)c(OC)cc1NC(=O)c1c(-c2ccccc2Cl)noc1C", "RAM network inhibition": "4.85% (inactive)"},
      {"smiles": "CC1=C(C(=O)OCC2CCCO2)C(c2ccncc2)C2=C(CCCC2=O)N1", "note": "(centres undefined)", "RAM network inhibition": "1.82% (inactive)"},
      {"smiles": "COc1ccc(S(=O)(=O)N2CCC(C(=O)N3CCc4ccccc4C3)CC2)cc1OC", "RAM network inhibition": "5.37% (inactive)"},
      {"smiles": "O=C(CN1CCOc2ccccc21)N1CCC(Cc2ccccc2)CC1", "RAM network inhibition": "8.63% (inactive)"},
      {"smiles": "CCOCCCNC(=O)C(c1ccc(Cl)cc1)N1CCN(c2ccccc2)CC1", "note": "(centres undefined)", "RAM network inhibition": "3.13% (inactive)"},
      {"smiles": "COC(=O)c1c(NC(=O)CSc2nnnn2-c2ccccc2)sc2c1CCC(C)C2", "note": "(centres undefined)", "RAM network inhibition": "10.1% (inactive)"},
      {"smiles": "COC(=O)C1C(C(C)C)N(c2ccccc2)OC1(C)O", "note": "(centres undefined)", "RAM network inhibition": "1.66% (inactive)"},
      {"smiles": "O=C(CCSCCC(=O)NCc1cccs1)NCc1cccs1", "RAM network inhibition": "2.86% (inactive)"},
      {"smiles": "CCOc1ccc(-n2c(SCC(=O)NCc3ccco3)nc3c([nH]c4ccccc43)c2=O)cc1", "RAM network inhibition": "7.07% (inactive)"},
      {"smiles": "Cc1ccc2oc(=O)c3cnn(CC(=O)NCCN(C)C)c3c2c1", "RAM network inhibition": "0.55% (inactive)"},
      {"smiles": "Cc1ccc(C(C)C)c(OCC(=O)N2CCOCC2)c1", "RAM network inhibition": "1.97% (inactive)"},
      {"smiles": "Cc1ccc(-c2nnc(SCC(=O)Nc3ccccc3F)o2)cc1", "RAM network inhibition": "5.9% (inactive)"},
      {"smiles": "c1ccc(CN2CCN(c3nc4ccccc4n4cnnc34)CC2)cc1", "RAM network inhibition": "2.12% (inactive)"},
      {"smiles": "O=C(Cn1nc(C(=O)O)c2ccccc2c1=O)NCC1CCCO1", "note": "(centres undefined)", "RAM network inhibition": "6.89% (inactive)"},
      {"smiles": "Cc1ccc2c(c1)c1c(n2CC(O)CN2C(=O)CNC2=O)C(=O)CCC1", "note": "(centres undefined)", "RAM network inhibition": "3.57% (inactive)"},
      {"smiles": "CCCCNc1ncnc2c1cnn2-c1ccc(Cl)cc1", "RAM network inhibition": "5.62% (inactive)"},
      {"smiles": "Cc1ccc(-n2ncc3c(NCCCn4ccnc4)ncnc32)c(C)c1", "RAM network inhibition": "2.5% (inactive)"},
      {"smiles": "CCOC(=O)c1sc(NC(=O)C2CCCO2)c(C(=O)OCC)c1C", "note": "(centres undefined)", "RAM network inhibition": "2.09% (inactive)"},
      {"smiles": "CC(C)Oc1ccc(N2CC(C(=O)Nc3ccc4c(c3)OCO4)CC2=O)cc1", "note": "(centres undefined)", "RAM network inhibition": "4.96% (inactive)"},
      {"smiles": "CC(=O)c1cc(F)c(N2CCN(CCC#N)CC2)cc1C", "RAM network inhibition": "0.47% (inactive)"},
      {"smiles": "CC12CC(NC(=O)N1CCc1ccccc1)c1ccccc1O2", "note": "(centres undefined)", "RAM network inhibition": "5.31% (inactive)"},
      {"smiles": "COc1ccc2nc(NC(=O)c3ccc4ncsc4c3)sc2c1", "RAM network inhibition": "8.79% (inactive)"},
      {"smiles": "CCOC(=O)c1c(NC(C)=O)no[n+]1[O-]", "RAM network inhibition": "5.03% (inactive)"},
      {"smiles": "COc1ccc(N2CCN(CCCNS(=O)(=O)c3ccc4c(c3)oc(=O)n4C)CC2)cc1", "RAM network inhibition": "6.05% (inactive)"},
      {"smiles": "Cn1c(C(=O)N2CCCCCC2)cc2c(=O)n(C)c3ccccc3c21", "RAM network inhibition": "4.52% (inactive)"},
      {"smiles": "COc1ccc(N(CC(=O)Nc2cc(OC)ccc2OC)S(=O)(=O)c2c(C)nn(C)c2C)cc1", "RAM network inhibition": "0.21% (inactive)"},
      {"smiles": "Cn1c2ccc(Cl)cc2c2nc3ccccc3nc21", "RAM network inhibition": "12.6% (inactive)"},
      {"smiles": "COc1ccc(C(=O)N2CCC(C(=O)Nc3ccc(OC)c(OC)c3)CC2)cc1", "RAM network inhibition": "2.4% (inactive)"},
      {"smiles": "Cc1ccc(O)c(-c2cc(C(F)(F)C(F)F)nc(-c3ccccc3)n2)c1", "RAM network inhibition": "7.06% (inactive)"},
      {"smiles": "COc1ccccc1-c1nnc(SCC(=O)N2CCOCC2)o1", "RAM network inhibition": "2.61% (inactive)"}
    ]}
  ]
}
